Laboratory results reported in PubChem BioAssay AID1259313 (Sanford-Burnham Center for Chemical Genomics, 2017).
Out of some 340,000 compounds screened, about 8,500 (2.5%) were called active.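 The calls were made as follows: active = melting temperature shift of at least 10% of the positive control shift, at one fixed dose; inactive = the rest.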 Shown is part of a subset that was picked to be rich in actives.

These compounds were tested on Glutamate receptor ionotropic, NMDA 3A (GRIN3A) ligand-binding domain (assay: NR3A LBD thermal stabilization by compounds – biophysical, differential scanning fluorimetry, uHTS, primary screen (AID 1259313)). Conditions: at 25 µM, stronger effect = higher value, 0% = protein alone, 100% = glycine-bound protein.

| Compound | Tm shift relative to glycine control |
| --- | --- |
| OC(CNCC1CCCO1)Cn1c2ccc(Br)cc2c2cc(Br)ccc21 (centres undefined) | -15.9% (inactive) |
| Nc1nonc1-n1nnc(C(=O)N/N=C\c2ccncc2)c1CN1CCCCC1 | 0.45% (inactive) |
| CCOC(=O)Cc1ncccc1C(=O)Nc1ccc(OC)cc1 | -0.6% (inactive) |
| CSC(=S)N/N=C/c1c[nH]c2ccccc12 | 30.1% (active) |
| CC1CCCCN1S(=O)(=O)c1ccc(S(=O)(=O)N(CC(=O)Nc2ccccc2)Cc2cccs2)cc1 (centres undefined) | -4.57% (inactive) |
| O=C(Nc1nnc(CCN2CCCCC2)s1)c1cccc(Cl)c1 | -1.3% (inactive) |
| Cc1ccc(S(=O)(=O)N(c2cccc(C)c2)C2CCS(=O)(=O)C2)cc1 (centres undefined) | -3.26% (inactive) |
| COCC1CCN(C(=O)c2ccc3oc(Cc4ccccc4)nc3c2)C1 (centres undefined) | -2.47% (inactive) |
| O=C1NN(c2ccccc2)C(=O)/C1=C/c1ccc(-c2cccc(C(=O)O)c2)o1 | -14.4% (inactive) |
| Cc1cccc(N(CC(=O)N=Nc2c(O)[nH]c3ccccc23)S(C)(=O)=O)c1C | -1.51% (inactive) |
| COc1ccc(N2CCN(C(=O)CNC(=O)c3ccc(C(C)(C)C)cc3)CC2)cc1 | 3.46% (inactive) |
| COCC(=O)Nc1ccc(Br)cc1 | -2.19% (inactive) |
| CC(C)c1c(C(=O)N/N=C/c2ccc(-c3ccccc3)cc2)nnn1-c1nonc1N | 1.62% (inactive) |
| Nc1ccc(SCCN2C(=O)c3ccccc3C2=O)cc1 | -0.18% (inactive) |
| COc1ccc(NC(=O)C2=CC(c3ccc(OC)c(OC)c3)=NS(=O)(=O)N2C)cc1 | -11.9% (inactive) |
| COc1ccc2nc(NC(=O)c3ccc(Br)s3)sc2c1 | 31.3% (active) |
| Cc1cccc(NC(=S)N2CCC(O)CC2)c1C | 1.31% (inactive) |
| O=C1C=C(NCCNc2c(F)c(F)c(CO)c(F)c2F)CCC1 | -8.05% (inactive) |
| Cc1ccc(C)c(NC(=O)C(OC(=O)c2ccc(C)s2)c2ccccc2)c1 (centres undefined) | -6.89% (inactive) |
| O=C(NCCc1ccccc1)C(=O)NCC1OCCN1S(=O)(=O)c1cccs1 (centres undefined) | 5.49% (inactive) |
| O=C(Nc1ccccc1C(F)(F)F)c1cc(-c2ccc(O)cc2)on1 | 12.7% (active) |
| COc1ccc(C2OCC3(CO2)SC(=O)NC3=O)cc1OC (centres undefined) | -1.38% (inactive) |
| COc1cccc(CNS(=O)(=O)c2ccc3c(c2)CC(C)N3C(C)=O)c1 (centres undefined) | 2.23% (inactive) |
| CC1(C)CC(=O)C=C(NCCCN2CCCC2=O)C1 | -0.27% (inactive) |

| Compound | Tm shift relative to glycine control |
| --- | --- |
| COC(=O)CNC(c1ccccc1Cl)c1cc(Br)ccc1NC(=O)CCN1CCOCC1 (centres undefined) | -6.58% (inactive) |
| COc1ccc(CCNC(=O)C(=O)Nc2ccc3nc4n(c(=O)c3c2)CCCCC4)cc1OC | -0.47% (inactive) |
| Cc1cn(C)c(=O)n(C)c1=O | -0.48% (inactive) |
| CCc1ccc(NC(=O)N2CCc3ccccc3C2)cc1 | -0.69% (inactive) |
| CCCC(=O)Nc1cccc(NC(=S)NC(=O)C(C)Oc2ccc(Cl)cc2Cl)c1 (centres undefined) | 16% (active) |
| CCOc1ccccc1NC(=O)Cn1nnc(C(=O)NCc2cccs2)c1N | -0.84% (inactive) |
| Cn1c(N)c(C(=O)COC(=O)c2ccc3ccccc3c2)c(=O)n(C)c1=O | -3.76% (inactive) |
| COc1ccc(Oc2coc3cc(OC(=O)c4cncc(Br)c4)ccc3c2=O)cc1 | -4.3% (inactive) |
| O=C1CCCC(O)=C1N=Nc1ccc2ncsc2c1 | -0.17% (inactive) |
| CN(NC(=O)c1ccccc1)c1nc2ccccc2nc1C(F)(F)F | 11.4% (active) |
| O=C(CSc1nc(Nc2ccccc2)nc(N2CCOCC2)n1)Nc1cc(Cl)ccc1O | 32.6% (active) |
| O=C1OCCN1C(=O)[C@H]1[C@H](c2ccc(Cl)cc2)C(c2cccc(Cl)c2)=NN1c1ccc(Br)cc1 | 18.1% (active) |
| COc1ccccc1N1CCN(/N=C/c2ccc(O)cc2O)CC1 | 1.98% (inactive) |
| CN(CC(=O)Nc1c(Cl)cccc1Cl)C(=O)CNC(=O)C1CCCCC1 | 0.17% (inactive) |
| COc1cc(NC(=O)c2cc([N+](=O)[O-])ccc2Br)ccc1NC(=O)c1ccco1 | -2.17% (inactive) |
| COc1cc(-c2c(-c3ccc4c(c3)OCO4)noc2C)ccc1F | -2.27% (inactive) |
| S=C(NCc1ccc(Cl)cc1)NC12CC3CC(CC(C3)C1)C2 | 15.2% (active) |
| Cc1cc(Cl)ccc1OCCCC(=O)NCc1ccncc1 | 21.3% (active) |
| N#C/C(=C(/O)COC(=O)COc1ccc(Cl)cc1)c1nc2ccccc2[nH]1 | 7.42% (inactive) |
| O=C(CCNC(=O)c1ccccc1)NN=Cc1ccc(Br)o1 | -3.41% (inactive) |
| Cc1c(Cl)cccc1NC(=O)CSc1ccc(-c2cccnc2)nn1 | 0.4% (inactive) |
| Cc1ccc(SCc2c(C(=O)N/N=C/c3cccnc3)nnn2-c2nonc2N)cc1 | 30.3% (active) |
| Cc1ccc(C(=O)NC2CCCC(C)C2C)cc1S(=O)(=O)N1CCCCC1 (centres undefined) | 20.8% (active) |
| CCc1cccc2c3c([nH]c12)C(CC)(CC(=O)O)OCC3 (centres undefined) | 14.4% (active) |

| Compound | Tm shift relative to glycine control |
| --- | --- |
| Cc1ccc(OC(=O)CCC(=O)Nc2ccc(Br)cc2)cc1 | 0.17% (inactive) |
| NC1=NC(=O)S/C1=C\c1ccc(O)cc1 | 32.2% (active) |
| COc1ccc(CCNC(=O)CSc2nnc3ccc(-c4ccncc4)nn23)cc1 | -0.92% (inactive) |
| CCN1CCN(c2nc(Nc3cc(OC)ccc3OC)nc(Nc3cc(OC)ccc3OC)n2)CC1 | -2.4% (inactive) |
| COc1ccc(N2CCN(C(=S)Nc3ccc(S(N)(=O)=O)cc3)CC2)cc1 | 1.93% (inactive) |
| Cc1ccc(C(=O)NCC(=O)OCC(=O)Nc2cccc(S(=O)(=O)N3CCCC3)c2)cc1C | -2.16% (inactive) |
| Cc1nnc(NC2=NCCCCC2)o1 | -2% (inactive) |
| CCOn1c(=O)c(=O)n(O)c2ccccc21 | 6.16% (inactive) |
| COc1ccc(N2CCN(C(=O)c3ccccc3NC(=O)C3=C(C)OCCS3)CC2)cc1 | -0.18% (inactive) |
| C=CCc1cccc2cc(C(=O)NC3CCCC3)c(=O)oc12 | -0.75% (inactive) |
| Cc1ccc(O/C=C2\OC(=O)c3ccccc32)cc1 | 49.4% (active) |
| CCOc1ccc(N/C(N)=N/c2nc(C)c(C)c(=O)[nH]2)cc1 | 2.12% (inactive) |
| Cc1cc(Cl)ccc1N1C(=O)CC(SCCC(=O)O)C1=O (centres undefined) | 2.57% (inactive) |
| COc1cc(C(=S)NC2CCCCC2)ccc1O | -5.68% (inactive) |
| O=C(CCS(=O)(=O)c1ccc(Br)cc1)NCCc1ccc(Cl)cc1 | 0.18% (inactive) |
| CCCN(C(=O)CSc1nnc(N)s1)c1c(N)n(Cc2ccccc2)c(=O)[nH]c1=O | 5.76% (inactive) |
| CCCc1cc(C(=O)Nc2ccc(C(=O)OC)cc2)cs1 | -10.4% (inactive) |
| Cc1cccn2cc(-c3cccc(S(=O)(=O)N4CCCCC4)c3)nc12 | 5.23% (inactive) |
| COc1ccc(C2c3[nH]c4ccccc4c3C[C@H]3C(=O)N(CC(C)C)CC(=O)N23)c(OC)c1 (some centres undefined) | -1.75% (inactive) |
| COc1cccc(OC)c1C(=O)Nc1sc2c(c1C(N)=O)CCCC2 | -0.3% (inactive) |
| C#CCOCCOCCOCCNc1nc(N2CCN(C(=O)[C@H](CCC(=O)O)n3cc(CN)nn3)CC2)nc(N2CCN(C(=O)[C@H](CCC(=O)O)n3cc(CN)nn3)CC2)n1 | 1.02% (inactive) |
| O=C(CN1C(=O)CC(c2ccccc2)=Nc2ccccc21)NC1CCCCC1 | 300% (active) |
| CCOCCCNC(=O)C(=O)NCCCOCC | -0.68% (inactive) |
| O=[N+]([O-])c1ccc(N=NNc2ccc([N+](=O)[O-])cc2)cc1 | 4.69% (inactive) |

| Compound | Tm shift relative to glycine control |
| --- | --- |
| CN(CCO)c1ccc(/C=N/Nc2nncc3ccccc23)cc1 | 3.23% (inactive) |
| COc1ccccc1CNC(=O)c1cc(=O)c2ccccc2o1 | -2.39% (inactive) |
| Cc1ccc(CC2C(=O)N(c3ccc(F)cc3)C(=O)C2C)cc1 (centres undefined) | 1.55% (inactive) |
| NC(=O)CC[C@@H]1NC(=O)[C@H](CO)NC(=O)c2cc([N+](=O)[O-])cc(I)c2NCC[C@@H](C(N)=O)NC1=O | -0.81% (inactive) |
| CCc1nc(Nc2ccc(NC(C)=O)cc2)c2oc3ccccc3c2n1 | 10% (active) |
| O=C(NCC1COc2ccccc2O1)C1(c2ccccc2)CCCC1 (centres undefined) | -1.37% (inactive) |
| COc1ccc(NCc2nnc(SCc3ccccc3)n2-c2ccc(OC)cc2)cc1 | -0.87% (inactive) |
| CCn1c(=S)sc2c(=O)n(CC(=O)Nc3ccc(OC)cc3)c(C)nc21 | -1.05% (inactive) |
| N#CCOc1ccc(C2=NO[C@@H]3[C@@H]4C[C@@H]([C@H]5C(=O)N(c6ccc7c(c6)OCO7)C(=O)[C@@H]45)[C@H]23)cc1 | -1.3% (inactive) |
| COc1cccc(N(Cc2nnc3n2CCCCC3)C(=O)Nc2ccccc2F)c1 | 0.08% (inactive) |
| Cc1ccc(S(=O)(=O)NCC(=O)Nc2ccc3c(c2)OCCO3)cc1 | 0.9% (inactive) |
| Cc1cccc(NC(=O)CCn2c(=O)oc3ccccc32)c1 | -0.8% (inactive) |
| O=C(NCc1ccccc1Cl)C1CCN(S(=O)(=O)c2cccc3nonc23)CC1 | 2.6% (inactive) |
| CN(C)S(=O)(=O)c1ccc(NC(=O)COC(=O)c2n[nH]c3ccccc23)cc1 | -2.54% (inactive) |
| NNc1nc2c(Cl)cccc2s1 | -0.09% (inactive) |
| CC(C)c1cc(C(=O)N/N=C/C(Br)=C/c2ccccc2)n[nH]1 | 6.56% (inactive) |
| COCCn1c(=NC(=O)c2ccccc2[N+](=O)[O-])sc2cc(S(C)(=O)=O)ccc21 | 3.81% (inactive) |
| CCCOc1ccc(C(=O)NCCc2ccccc2)cc1 | 25.8% (active) |
| COc1ccc(-c2cn[nH]c2-c2ccc(OC)cc2)cc1 | 0% (inactive) |
| COc1ccccc1-n1cnc2cc(NS(=O)(=O)c3ccccc3)ccc21 | 0.96% (inactive) |
| O=C(Cc1cccc2ccccc12)NNC(=O)Nc1ccc(Cl)cc1 | 29.1% (active) |
| S=c1[nH]nc(-c2ccncc2)n1/N=C/c1ccccc1Cl | -1.38% (inactive) |
